Data taken from the supplement of paper PMC7184167.
Counter-ions that a name gives are not always drawn.

These compounds were tested on replication-induced senescent mouse newborn dermal fibroblasts (NBF) (assay: relative cell viability of senescent cells (fraction); higher = less killing of senescent cells). Conditions: 1 µM; 3 days.
Protocol: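 Replication-induced senescent newborn mouse skin fibroblasts (NBFs) in 24-well plates were treated with a Selleck FDA-approved drug library at 1 µM for 3 days.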
C=CC[N+]1([C@H]2C[C@H]3[C@@H]4CC[C@H]5C[C@H](O)[C@@H](N6CCOCC6)C[C@]5(C)[C@H]4CC[C@]3(C)[C@H]2OC(C)=O)CCCC1 [Rocuronium Bromide] was tested, and the relative cell viability was 0.939. With COc1ccc(/C=C/C(=O)Nc2ccccc2C(=O)O)cc1OC [Tranilast] the relative cell viability was 1. In the case of COc1c(N2C[C@@H]3CCCN[C@@H]3C2)c(F)cc2c(=O)c(C(=O)O)cn(C3CC3)c12 [Moxifloxacin HCl], the relative cell viability is reported as 1.03. In the case of CCC(C)(C)c1ccc(CC(C)CN2C[C@@H](C)O[C@@H](C)C2)cc1 (some centres not stated) [Amorolfine HCl], the relative cell viability is reported as 1.09. CC(=O)O[C@H]1C[C@@H]2CC[C@@H]3[C@H](CC[C@@]4(C)[C@H]3C[C@H]([N+]3(C)CCCCC3)[C@@H]4OC(C)=O)[C@@]2(C)C[C@@H]1N1CCCCC1 [Vecuronium Bromide] showed a relative cell viability of 1.08. C[C@@H](O[C@H]1OCCN(Cc2n[nH]c(=O)[nH]2)[C@H]1c1ccc(F)cc1)c1cc(C(F)(F)F)cc(C(F)(F)F)c1 [Aprepitant] was tested, and the relative cell viability was 1.08. Oc1c(Cl)cc(Cl)c2cccnc12 [Chloroxine] showed a relative cell viability of 0.982.
